From PubChem BioAssay AID1159580 (chemical genetic matrix, 2015)
Screen size: about 5,500 compounds; about 2,000 (36%) were called active. Not shown: some 18% with an inconclusive outcome. Rule as the data show it: active = normalized growth mostly below about 0.91 (no sharp cut-off); inconclusive = no clear call, values can overlap the other calls; inactive = mostly above about 0.92. The list shows a part of the results.

Assay: chemical genetic growth profiling, strain panel (AID 1159580);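 also: tested at 20 µM; growth read once vehicle control cultures reached saturation at 30 °C; 1 = growth at the plate median or of vehicle wells; lower values mean less growth of the strain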
Conditions: S. cerevisiae deletion strains, growth OD

Measured: normalized growth

O=S(=O)(c1cccc2c(Cl)cccc12)N1CCCNCC1
inactive: locus YAL040C, strain CLN3, stronger effect = lower value 0.99 | locus YDR363W, strain ESC2, stronger effect = lower value 1 | locus YER002W, strain NOP16, stronger effect = lower value 0.988 | locus YGR078C, strain PAC10, stronger effect = lower value 0.986 | locus YMR263W, strain SAP30, stronger effect = lower value 1 | locus YNL128W, strain TEP1, stronger effect = lower value 1.01 | locus YNL175C, strain NOP13, stronger effect = lower value 1.03 | locus YNL197C, strain WHI3, stronger effect = lower value 1.03 | locus YNL224C, strain SQS1, stronger effect = lower value 1.01 | locus YOR083W, strain WHI5 (second series), stronger effect = lower value 1.02 | locus YPL241C, strain CIN2, stronger effect = lower value 1
